Data published in PubChem BioAssay AID624417 (National Center for Advancing Translational Sciences (NCATS), 2012).
Hit rate of the full screen: of about 410,000 compounds, about 6,400 (1.6%) were called active. Roughly 20% stayed inconclusive and do not appear here. Calls follow the shape of the dose curve; as a rule, active = well fitted inhibition curve with a large enough effect; inconclusive = small, poorly fitted or top-dose-only effect; inactive = no such curve, though single readings can be large or run the other way. This excerpt belongs to a sample that is enriched for actives.

Each molecule was assayed against Glucagon-like peptide 1 receptor (Homo sapiens) (UniProt P43220) (assay: qHTS of GLP-1 Receptor Inverse Agonists (Inhibition Mode)). Conditions: HEK293 GLP-1R CRE-luciferase, luminescence, 24 h, GLP-1R form is constitutively active; series mostly up to 38.3 µM; activity change, negative = inhibition: at the top concentration.
Sequence of Glucagon-like peptide 1 receptor (Homo sapiens) (P43220 whole entry, looked up): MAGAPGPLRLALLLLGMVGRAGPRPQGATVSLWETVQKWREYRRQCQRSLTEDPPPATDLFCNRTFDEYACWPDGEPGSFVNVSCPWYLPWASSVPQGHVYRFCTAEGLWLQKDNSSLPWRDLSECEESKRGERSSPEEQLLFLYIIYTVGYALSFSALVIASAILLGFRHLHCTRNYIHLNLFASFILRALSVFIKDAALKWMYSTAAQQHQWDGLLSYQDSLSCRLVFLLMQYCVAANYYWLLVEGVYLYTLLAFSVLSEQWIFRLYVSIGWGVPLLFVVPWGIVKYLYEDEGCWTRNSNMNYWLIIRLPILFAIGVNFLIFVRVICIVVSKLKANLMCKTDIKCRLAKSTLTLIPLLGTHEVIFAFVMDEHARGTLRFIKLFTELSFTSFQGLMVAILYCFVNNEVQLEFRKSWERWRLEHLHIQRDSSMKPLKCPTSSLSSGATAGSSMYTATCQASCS
Procedure, shortened: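 HEK293 cells stably co-expressing a cAMP-responsive luciferase reporter and constitutively active GLP-1R were seeded, incubated 12 h, then exposed to compounds for 24 h at 37 C. Luminescence was read 12 min after detection reagent; inverse agonists lower signal.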
% is scaled to controls: 0 for no effect and ±100 for the full control effect; potency is read from the fitted curve at half-maximal effect.
Also: nearly all actives have a fitted effect of over 55% in size.

SMILES | Potency | activity change, negative = inhibition
CC1(C(=O)NCc2ccccc2)CSCC(=O)N1CCCn1ccnc1 (stereo not drawn) | – | 0.0455% (inactive)
CCOc1cc(/C=N/NC(=O)c2c(C)nc3ccc(Cl)cn23)ccc1O | – | 1.83% (inactive)
Cc1nc(NC(=O)C2CCCCC2)sc1C | 8.91 µM (active) | –
O=C1c2ccccc2C(=O)c2c1cccc2N1CCN(CCO)CC1 | – | 0% (inactive)
C=CC[C@@H](CC(=O)N[C@@H](CO)Cc1ccccc1)C(=O)N[C@H](COC(=O)[C@H](CC=C)CC(=O)OC(C)(C)C)Cc1ccccc1 | – | 18.1% (inactive)
C[N+](C)(C)CCNC(=O)c1c[nH]c2ccccc12 | – | 15.7% (inactive)
O=C(Nc1cccc2ccccc12)N1CCN(Cc2ccc3c(c2)OCO3)CC1 | – | -8.77% (inactive)
CCOC(=O)[C@]12CCC=C1N(Cc1ccco1)C(=O)[C@H](CC(=O)N1CCSCC1)C2 | – | 8.51% (inactive)
Cc1ccc(CN(CC(=O)NC2CCCCC2)C(=O)c2csnn2)cc1 | – | -22.4% (inactive)
CC(Nc1nc(N2CCN(CCO)CC2)nc2ccccc12)c1ccccc1 (stereo not drawn) | 4.47 µM (active) | –
CC1CN(Cc2ccccc2)C(=S)NC1=O (stereo not drawn) | – | 0.404% (inactive)
OC[C@@H]1CN(Cc2ccncc2)C[C@H](n2cnc3c(N4CCN(c5ccccc5)CC4)ncnc32)O1 | – | -29.5% (inactive)
CN(C)CCN1CCN(c2cc(-c3cccc(Cl)c3)nc3ccnn23)CC1 | – | -14.7% (inactive)
O=S(=O)(CCc1nc2ccccc2o1)c1ccc(Cl)cc1 | – | -14.7% (inactive)
CC(C)(C)OC(=O)Nc1ccc([C@@H](NC(=O)OC(C)(C)C)C(=O)OC(C)(C)C)cc1 | – | -4.14% (inactive)
OCCc1ccc(NCCc2ccco2)cc1 | – | 19.7% (inactive)
COc1ccc(Cl)cc1NC(=O)CN(C)C(=O)c1cc2ccccc2cc1OC | 10 µM (active) | –
CC1=C(C(=O)N2CCOCC2)CC(CC(=O)NCc2cccc3ccccc23)C(=O)N1CCC1=CCCCC1 (stereo not drawn) | – | -26.4% (inactive)
Oc1ccc(-c2nc3ccc(Cl)cn3c2Nc2ccc3c(c2)OCO3)cc1 | – | 5.13% (inactive)
Cc1cc(F)ccc1N1CCC(N2CCN(C)C(CCO)C2)CC1 (stereo not drawn) | 4.47 µM (active) | –
Cc1ccccc1N1CCN(S(=O)(=O)c2ccc3ccccc3c2)CC1 | 10 µM (active) | –
CN(Cc1ccccc1F)c1cc2c(c3c1ccn3C)C1CCC2O1 (stereo not drawn) | – | -30.3% (inactive)
CCOC(=O)C1(CCOc2ccccc2)CCN(C(=O)c2cncs2)CC1 | – | 9.36% (inactive)
NS(=O)(=O)c1cccc(NC(=O)CSc2nc3ccccc3n2-c2ccccc2)c1 | – | 33.1% [at 7.66 µM] (inactive)
CC(C)N1C(=O)c2ccccc2NC(=O)C1C(=O)NCc1cccs1 (stereo not drawn) | – | 13.4% (inactive)

SMILES | Potency | activity change, negative = inhibition
CCc1ccccc1NC(=O)c1cnn(-c2ccc(F)cc2)c1C1CCNCC1 | – | -22.5% (inactive)
C=CCOc1ccccc1CNn1c(C)n[nH]c1=S | – | -10.3% (inactive)
NNC(=O)c1ccc(Cl)cc1Cl | – | 5.99% (inactive)
OC[C@@H]1CN(Cc2ccc(F)cc2)C[C@H](n2cnc3c(NC4CCCC4)ncnc32)O1 | – | 5.41% (inactive)
O=C1NC[C@H](CCCCN2C[C@H](Cc3ccccc3)N(Cc3ccccc3)C(=O)C2=O)N(CCc2ccc(O)cc2)C1=O | – | 8.51% (inactive)
Clc1ncn(CCOc2ccccc2)c1Cl | – | 15.4% [at 0.307 µM] (inactive)
Oc1ccccc1-c1nc2ccc(Cl)cn2c1Nc1ccc2c(c1)OCCO2 | – | 4.4% (inactive)
COc1ccc(N2CCC(N3CCN(C)C(CCO)C3)CC2)cc1 (stereo not drawn) | – | -9.84% (inactive)
CCCCn1nnnc1C1(C)CCC(=O)N1Cc1ccc(OC)c(OC)c1 (stereo not drawn) | – | 11.4% (inactive)
Cc1ccccc1CNC(=O)c1ccc(NC(=O)N2CCCCc3ccccc32)cc1 | – | 2.26% (inactive)
Cc1cccc(-c2nc(Nc3ccc(O)cc3)c3ccccc3n2)c1 | 2.82 µM (active) | –
Cc1cccc(C)c1OCC(O)CN1CCCCC1 (stereo not drawn) | – | -1.02% (inactive)
NCCCCC(C(=O)O)N(C(=O)OCc1ccccc1)C(=O)OCc1ccccc1 (stereo not drawn) | – | 28.4% (inactive)
N#Cc1ccc(C(C(=O)NCc2ccccc2)n2c(=O)c(-c3ccco3)nc3ccccc32)cc1 (stereo not drawn) | – | -11.9% (inactive)
COc1cccc(C(NC(C)=O)c2nc(-c3ccccc3OC)cs2)c1 (stereo not drawn) | – | -12.1% (inactive)
CC1CCCCN1S(=O)(=O)c1ccc(S(=O)(=O)N(CC(=O)Nc2ccccc2)Cc2cccs2)cc1 (stereo not drawn) | 11.2 µM (active) | –
O=C(NNC(=O)C1CCN(c2ncccn2)CC1)c1ccccc1 | – | 13.1% (inactive)
CC(=O)NN=C(C)c1ccc(NC(=O)C2CC2)cc1 | – | -13.4% (inactive)
COc1ccc(C2CC(c3cccc(OC)c3)=NN2c2ccc(S(N)(=O)=O)cc2)cc1 (stereo not drawn) | – | 27.5% (inactive)
CCOC(=O)CSc1nc(N2CCOCC2)c2c(c1C#N)CC(C(C)C)OC2 (stereo not drawn) | 2.24 µM (active) | –
O=C1CCNCCN1[C@H](CO)Cc1ccccc1 | – | 11.1% (inactive)
O=C(CC[C@H]1O[C@@H](n2ccc(=O)[nH]c2=O)[C@H](O)[C@@H]1O)N[C@H](Cc1ccccc1)C(=O)NCCCN1CCCC1=O | – | 13.3% (inactive)
CCOC(=O)[C@]12CCC=C1N(CCC1=CCCCC1)C(=O)[C@H](CC(=O)NCc1ccc(C)o1)C2 | – | 14% (inactive)
CC[C@@H]1CC2=C(C(=O)OC(C)(C)O2)[C@@H](CC)O1 | – | 26.8% (inactive)
Cc1cccc(C)c1-n1nnnc1C1(C)CCC(=O)N1CCOc1ccccc1 (stereo not drawn) | – | 6.38% (inactive)

SMILES | Potency | activity change, negative = inhibition
CC1(C(=O)NS(=O)(=O)c2ccccc2)CCN1C(=O)C1CCCCC1 (stereo not drawn) | – | -3.17% (inactive)
O=C(CSc1ccc(Cl)cc1)NC1CC1 | – | 2.92% (inactive)
COc1cccc(CC(=O)Nc2ccc(-c3csc(C)n3)cc2)c1 | – | -12.6% (inactive)
O=C(O)c1ccccc1Cc1ccc(F)c2ccccc12 | – | -24.8% (inactive)
CSc1ncnc2c1ncn2CCCNCc1ccco1 | – | 14.9% (inactive)
CC(C)c1cc(C(=O)N(C)C2CCCN(Cc3ccccc3F)C2)n(C)n1 (stereo not drawn) | – | -8.11% (inactive)
O=C(OCc1cn([C@@H]2C[C@H](c3ccc(Cl)cc3)N(Cc3cccs3)C[C@H]2O)nn1)c1ccccc1 | – | 18% (inactive)
COc1cc2c(cc1OC)C(Nc1ccc(S(N)(=O)=O)cc1)=NC(C)(C)C2 | – | 120% (inactive)
Cc1cccn2c(=O)c3cc(C(=O)NCC4CCCO4)c(=N)n(Cc4ccc(F)cc4)c3nc12 (stereo not drawn) | – | 85.4% (inactive)
O=S(=O)(c1ccc2nc(N3CCN(c4cccc(Cl)c4)CC3)ccc2c1)N1CCCCC1 | – | 3.79% (inactive)
O=S(=O)(c1cccc(C(F)(F)F)c1)N1c2ccccc2-n2cccc2C1c1cccnc1 (stereo not drawn) | 10 µM (active) | –
COc1ccc(NC(=O)CCCNC(=O)Cn2cnc3sc4c(c3c2=O)CCCC4)cc1OC | – | -3.11% (inactive)
OC(COc1ccc(Br)cc1)CN1CCCC1 (stereo not drawn) | – | -28.2% (inactive)
O=C1[C@H]2[C@@H](c3ccc(C(F)(F)F)cc3)N[C@]3(CCCN(Cc4ccc(Br)cc4)C3=O)[C@H]2C(=O)N1Cc1ccccc1 | 2.82 µM (active) | –
CCC1OC(C2CC2)CC2=C1C(=O)OC(C)(C)O2 (stereo not drawn) | – | 14.6% (inactive)
O=[N+]([O-])c1cc(Br)c(O)c(/C=N/Nc2nc3ccccc3s2)c1 | 4.47 µM (active) | –
C[C@@H]1CN([C@H](C)CO)C(=O)c2cc(-c3ccc(F)cc3)cnc2O[C@H]1CN(C)C(=O)c1ccc(F)cc1 | – | -8.66% (inactive)
CCCC(=O)C1CCN(Cc2ccccc2)CC1 | – | -6.46% (inactive)
O=C(Nc1nnc([C@H]2C[C@H](O)[C@@H](CO)O2)s1)c1cccc(Cl)c1 | – | -12.3% (inactive)
O=C(CN1CCCCCC1)Nc1ccc(Br)cc1Br | 10 µM (active) | –
Cc1ccccc1C(OCC(O)CN1CCCCC1CCO)c1ccccc1 (stereo not drawn) | 10 µM (active) | –
CCOc1cccc(C(=O)Nc2cnn(Cc3ccccc3)c2)c1 | 10 µM (active) | –
Cc1ccccc1OS(=O)(=O)c1cccc([N+](=O)[O-])c1 | – | -32.3% (inactive)
COc1ccc(NC(=O)CCN2CCN(CCO)CC2)cc1 | – | 1.87% (inactive)
CSCCC(C(=O)NC(C)(C)C)n1c(-c2ccccc2)nc2ccccc21 (stereo not drawn) | – | 11% (inactive)

SMILES | Potency | activity change, negative = inhibition
CC(C)CN1CCC1(C)C(=O)Nc1ccc(OC(F)F)cc1 (stereo not drawn) | – | -21% (inactive)
COC(=O)CN(c1nc(C)c(Cl)c(OC)n1)S(=O)(=O)c1ccc(C)cc1 | 10 µM (active) | –
O=C(COC(=O)c1cncc(Br)c1)Nc1ccc(S(=O)(=O)N2CCOCC2)cc1 | – | -0.0324% (inactive)
O=c1c2cc(Br)ccc2nc(-c2cccc(Cl)c2)n1O | – | -27.4% (inactive)
O=C(CSc1nc(Nc2ccccc2)nc(N2CCOCC2)n1)Nc1cc(Cl)ccc1O | 5.62 µM (active) | –
O=C1c2ccccc2C(c2nc3ccccc3[nH]2)N1c1ccccc1 (stereo not drawn) | – | 19.2% (inactive)
Oc1ccc(N2CCN(C(=S)NCc3ccccc3)CC2)cc1 | – | -61.1% (inactive)
CCCCN(C=O)c1c(CC)nc2c(OCc3ccccc3C(=O)OC)cccn12 | – | -20.9% (inactive)
COc1ccc(NC(=O)CN2C(=O)C(c3ccccc3)=NC23CCCCCC3)cc1OC | – | -8.64% (inactive)
Nc1cc(C(=O)N2CCN(c3ccccc3Cl)CC2)ccc1N1CC2CC(C1)c1cccc(=O)n1C2 (stereo not drawn) | – | 1.93% (inactive)
CCCNc1ncnc2c1c(-c1ccccc1)cn2-c1ccc(OCC)cc1 | 3.16 µM (active) | –
COc1ccc(C(CNC(=O)c2cccc(S(=O)(=O)Nc3ccc(Br)cc3)c2)N(C)C)cc1 (stereo not drawn) | 10 µM (active) | –
COC(=O)C[C@H]1C[C@@H]2c3cc(N(C)C)ccc3O[C@@H]2[C@H](CO)O1 | – | 21.2% (inactive)
NC(=S)N/N=C/c1coc2cc(Cl)ccc2c1=O | – | 8.08% (inactive)
Cc1nc2ccccc2c(=O)n1NC(=O)c1ccccc1 | – | -2.48% (inactive)
CN(C)CCCNC(=S)N1CCC(c2nc3ccccc3[nH]2)CC1 | – | 14.6% (inactive)
Cc1ccc(C)c(NC(=S)NNC(=O)c2csc(C)c2)c1 | – | 3.02% (inactive)
CCCn1c(C)cc(C(=O)COC(=O)c2c(C)nn(-c3ccccc3)c2C)c1C | 10 µM (active) | –
Cc1ccc(Cl)cc1NC(=O)COC(=O)CC(C)(C)C | – | -22% (inactive)
COc1ccc(Sc2ccc(NC(=O)c3cccc(Cl)c3)cc2C#N)cc1 | – | -0.552% (inactive)
COc1cc2[nH]c(=O)n(Cc3ccc(C(=O)NC4CCN(Cc5ccccc5)CC4)cc3)c(=O)c2cc1OC | – | 10.8% (inactive)
Cc1cc(C)n2c(Nc3c(C)cccc3C)c(CCc3ccccc3)nc2n1 | – | -31.1% (inactive)
CC(C)c1ccc(NC(=S)NNc2ccc(Cl)c(C(=O)O)c2)cc1 | – | -22.4% (inactive)
